Six1-Eya2 inh = blocks human Six1 binding to Eya2; Q15475+O00167; AlphaScreen GST-Six1/His-Eya2 binding, biochemical; hits give low values; activity change, % (no concentration beside the values); actives 0.56% (n = 360,000); in the data active means activity change below about -65%; inconclusive means mostly about -30% to -63%; further: on the % scale 0 is the no-effect control and ±100 the full control effect
Target sequence (O00167 whole entry, looked up): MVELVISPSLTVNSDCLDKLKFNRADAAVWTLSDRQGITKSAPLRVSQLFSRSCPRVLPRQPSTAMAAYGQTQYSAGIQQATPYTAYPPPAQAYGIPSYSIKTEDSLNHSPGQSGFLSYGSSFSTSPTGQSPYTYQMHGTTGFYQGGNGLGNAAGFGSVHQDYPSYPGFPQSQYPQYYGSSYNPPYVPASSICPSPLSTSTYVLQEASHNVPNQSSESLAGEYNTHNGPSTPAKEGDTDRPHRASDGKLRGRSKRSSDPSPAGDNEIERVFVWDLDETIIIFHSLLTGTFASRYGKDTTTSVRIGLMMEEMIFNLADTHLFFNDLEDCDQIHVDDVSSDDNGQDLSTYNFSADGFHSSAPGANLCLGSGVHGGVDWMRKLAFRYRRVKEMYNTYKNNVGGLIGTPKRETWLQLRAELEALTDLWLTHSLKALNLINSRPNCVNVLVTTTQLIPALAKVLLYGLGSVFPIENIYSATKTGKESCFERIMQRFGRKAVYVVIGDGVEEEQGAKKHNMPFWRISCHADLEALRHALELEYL
Target sequence (Q15475 whole entry, looked up): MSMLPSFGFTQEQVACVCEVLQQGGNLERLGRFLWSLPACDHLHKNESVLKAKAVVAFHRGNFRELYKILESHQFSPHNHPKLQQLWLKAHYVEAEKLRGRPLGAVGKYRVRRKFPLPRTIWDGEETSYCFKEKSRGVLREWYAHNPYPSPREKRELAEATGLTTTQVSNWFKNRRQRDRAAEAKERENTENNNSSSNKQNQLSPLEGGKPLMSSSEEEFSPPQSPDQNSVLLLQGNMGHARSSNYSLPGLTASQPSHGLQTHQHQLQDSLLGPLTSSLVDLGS
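Compounds are tested against tagged Six1 and Eya2 proteins bridged by glutathione donor and nickel acceptor beads; after a one-hour incubation at 37 °C without light, AlphaScreen emission is recorded.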
BAZ2B inh = BAZ2B (human) inhibition; AlphaScreen BAZ2B-H3K14Ac peptide displacement; actives 4.4% (n = 360,000); Q9UIF8; AID 504333; Potency, µM (doses to about 114 µM), for the others: at the top dose activity change, negative = inhibition, hits mostly inhibitors; further: potency means the concentration at half of the fitted maximal effect; on the % scale 0 is the no-effect control and ±100 the full control effect; nearly all actives have a fitted effect of over 60% in size
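Compounds, titrated to a top concentration of 110 uM, were incubated 30 min at room temperature with preformed BAZ2B/acetyl-K14 H3 peptide complex (50 nM each). Proximity signal was measured by AlphaScreen after 20 min with beads.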
CtBP-E1A inh = inhibitors of CtBP/E1A interaction. actives 0.49% (n = 340,000). AlphaScreen GST-E1A/His-CtBP binding, 1536-well; hits give low values. AID 651724. activity change, % (test concentration not listed); in the data active means activity change below about -65%; inconclusive means mostly about -30% to -63%; further: on the % scale 0 is the no-effect control and ±100 the full control effect
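Protein mix (5X: 125 nM each GST-E1A, His-CtBP) was incubated with pinned compound 2 h at 37 deg C in dark, in 50 mM Tris pH 8.0 buffer with 300 mM NaCl. Glutathione donor and nickel acceptor beads followed; AlphaScreen signal read after 1 h.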
JMJD2A Tudor inh = JMJD2A Tudor domain (human) inhibition; O75164; AlphaScreen JMJD2A-Tudor / H3K4me3 peptide binding; Potency, µM (highest dose often 114 µM), for the others: at the top dose activity change, negative = inhibition, actives largely listed as inhibitors; actives 4.4% (n = 390,000); AID 504339; further: potency means the concentration at half of the fitted maximal effect; on the % scale 0 is the no-effect control and ±100 the full control effect; nearly all actives have a fitted effect of over 50% in size
G9a inh = inhibitors of human histone lysine methyltransferase G9a. actives 8.8% (n = 350,000). Potency, µM (top dose mostly 102 µM), for the others: top-dose activity, negative = inhibition, actives largely listed as inhibitors. G9a H3K9 monomethylation, AlphaScreen, 2 h; further: potency means the concentration at half of the fitted maximal effect; on the % scale 0 is the no-effect control and ±100 the full control effect; nearly all actives have a fitted effect of over 75% in size
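Using a bead-based AlphaScreen, monomethylated H3K9 product from 2 h room-temperature reactions (G9a 20 nM, peptide 500 nM, SAM 20 uM) was detected with 0.5 ug/mL rabbit anti-H3K9me1 antibody.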
HP1b binding inh = HP1-beta chromodomain-methylated histone interaction inhibition. P83916. AlphaScreen HP1-beta / biotin-H3K9me3 peptide binding. Potency, µM (doses to about 114 µM), without a hit: top-dose activity change, negative = inhibition, actives largely listed as inhibitors. actives 0.56% (n = 390,000). AID 540317; further: potency means the concentration at half of the fitted maximal effect; nearly all actives have a fitted effect of over 70% in size
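Compound inhibition of the preformed complex between 50 nM HP1-beta and 50 nM biotinylated H3K9me3 peptide was read by AlphaScreen. Buffer was PBS pH 7.4 with 0.01% Tween-20. Incubations ran 30 min at room temperature, with 10 ug/mL donor/acceptor beads.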
* marks the source's active call; other numbers are inactive results; u = inconclusive; x = no result shown; [ ] = dose if it differs, or a comment. This is a sample that favours compounds with a hit; in the whole collection about 10% have one here. Unless noted, the call rests on the fitted dose curve; in most records, active means well fitted inhibition curve with a large enough effect; inconclusive means small, poorly fitted or top-dose-only effect; inactive means no such curve, though single readings can be large or run the other way.

SMILES	Six1-Eya2 inh	BAZ2B inh	CtBP-E1A inh	JMJD2A Tudor inh	G9a inh	HP1b binding inh
S=C(c1ccc(-c2ccc(Cl)cc2Cl)o1)N1CCCCC1	u	22µM*	-29	u	u	-42%
COc1cc(OC)c(NS(=O)(=O)c2c(C(=O)N3CCCCCC3)c(C)n(C)c2C)cc1Cl	x	u	x	-18%	10%[59 µM]	5%
Cc1ccc(NC(=S)N/N=C2/CCCCc3ccccc32)cc1	-21	u	u	u	u	-20%
O=S(=O)(NNc1nccc(C(F)(F)F)n1)c1cccc(Cl)c1Cl	1	-3%	x	-14%	8.9µM*	10%
CCC(C)N(C(=O)CSc1nc2ccc(OC)cc2[nH]1)C1CCS(=O)(=O)C1 (stereo not drawn)	5	8%	3	-9%	40µM*	19%
CNC(=O)c1c(NC(=O)c2cc(=O)c3ccccc3o2)sc2c1CCC2	x	3%	x	-3%	1%[59 µM]	26%[57 µM]
CN(C)c1ccc2c(c1)OC(N)=C(C#N)C2c1cccc(F)c1 (stereo not drawn)	-14	u	-15	50µM*	45µM*	u
CC(C)CN(CCNC(=O)CCN1N=C(c2ccccc2)CCC1=O)CC(C)C	x	7%	x	0%	-6%[59 µM]	-14%
Nc1nc(CN2CCCCCC2)nc(Nc2ccccc2)n1	-28	10µM*	-22	20µM*	u	13%
C/C(=N\NC(=O)c1cccnc1)c1cccc([N+](=O)[O-])c1	0	-20%	-9	-13%	21%[59 µM]	22%
COc1ccc(/C(O)=C2\C(=O)C(=O)N(CCN(C)C)C2c2cccc(OC)c2OC)cc1 (stereo not drawn)	6	-28%	14	-17%	11µM*	12%
Cn1c(SCC(=O)Nc2ccc(Cl)cc2F)nnc1-c1ccco1	9	-12%	0	-13%	45µM*	-14%
COc1cccc(CNC(=O)c2ccc3c(c2)nc2n3CCOC2)c1OC	x	1%	x	-18%	0%[59 µM]	15%[57 µM]
Cc1ccc(S(=O)(=O)/N=C2/C=C(C3C(=O)CC(C)(C)CC3=O)C(=O)c3ccccc32)cc1	-10	u	-19	u	8.9µM*	-36%
Cc1cc(-n2c(C)nc3ccccc3c2=O)ccc1NC(=O)c1cccc([N+](=O)[O-])c1	x	3%	x	-9%	-3%[59 µM]	29%
Oc1ccccc1CN1CCC(C(O)(c2ccccc2)c2ccccc2)CC1	4	-38%	-4	u	8.9µM*	u
CCC(C)c1ccccc1N1CC(C(=O)Nc2ccc(S(=O)(=O)N3CCOCC3)cc2)CC1=O (stereo not drawn)	-1	11%	1	-20%	50µM*	8%
O=C(CCCN1CCOCC1)c1ccc2c(c1)OCCO2	1	-2%	10	-24%	12%[59 µM]	18%
CC1Cc2cc(S(=O)(=O)CCC(=O)Nc3ccc(OC(F)(F)F)cc3)ccc2N1C(=O)C1CC1 (stereo not drawn)	x	-11%	x	0%	7%[59 µM]	27%
Cc1ccc(N(Cc2cccs2)C(=O)COc2ccccc2[N+](=O)[O-])cc1	x	u	x	-26%	-24%[59 µM]	18%
O=CNn1cnc2c(oc3nc(-c4ccccc4)cc(-c4ccco4)c32)c1=O	-2	-37%	0	u	50µM*	u
CCOc1ccccc1OCCOCCOc1ccccc1[N+](=O)[O-]	10	-1%	2	9%[57.1 µM]	4%[59 µM]	59%
COc1ccc(-n2ncc(C(=O)N3CCN(C4CCCCC4)CC3)c2C2CCN(C(=O)OC(C)(C)C)CC2)cc1	x	2%[57.1 µM]	x	-17%	-7%[59 µM]	26%
Nc1n[nH]c(N)c1N=Nc1ccc(Cl)cc1	-25	45µM*	-20	35µM*	-15%[59 µM]	-33%
O=C(NCc1n[nH]c(=S)n1-c1ccccc1)c1ccco1	3	8%	5	16µM*	8.9µM*	27%
SMILES	Six1-Eya2 inh	BAZ2B inh	CtBP-E1A inh	JMJD2A Tudor inh	G9a inh	HP1b binding inh
Cc1cc(C)c(/C([O-])=C(/C(=S)Nc2ccc(SC(F)F)cc2)[n+]2ccccc2)cc1C	-7	22µM*	9	u	35µM*	-22%
N#Cc1cccc(NC(=O)CCNS(=O)(=O)c2ccc3c(c2)CCN3C(=O)C2CC2)c1	x	3%	x	-23%	-1%[59 µM]	24%[57 µM]
Cc1ccc(OCCN(C)C)c([N+](=O)[O-])c1	9	u	-3	8.9µM*	u	u
Cc1cccc(OCCCCN2CCNCC2)c1	7	x	0	-25%	x	-11%
COc1ccc(N2CC(NC(=O)C(c3ccccc3)c3ccccc3)CC2=O)cc1 (stereo not drawn)	x	-4%	x	-4%	-3%[59 µM]	25%
Cc1c(Cl)cccc1NC(=O)CCN1CCOCC1	-1	4%	8	-3%	40µM*	32%
O=C1OCCC1Sc1nnc(-c2ccc(Cl)cc2)n1Cc1ccccc1 (stereo not drawn)	2	11%	5	-2%	11µM*	52%
CCCCNC(=O)CN1CCN(c2ccc(NC(=O)c3ccc(OC)cc3)cc2C(=O)O)CC1	x	-3%	x	u	-4%[59 µM]	16%
Cc1cc(-c2ccc(C)c(S(=O)(=O)N3CCN(c4cccc(C(F)(F)F)c4)CC3)c2)on1	x	3%	x	-1%	0%[59 µM]	41%
CC(C)(C)c1cc[n+](-c2[nH]c(=O)sc2/C=N/NC(=O)c2ccccc2[O-])cc1	-1	-12%	15	-26%	79µM*	9%
CC(OC(=O)CCc1nc2ccccc2[nH]c1=O)c1ccccc1 (stereo not drawn)	15	-11%	10	-24%	5%	0%
Cc1cc(SCC(=O)N(CC(C)C)c2c(N)n(CC(C)C)c(=O)[nH]c2=O)nc2ccccc12	-10	3%	-8	-6%	6.3µM*	11%
CCCNC(=O)C(NS(=O)(=O)c1ccc2c(c1)c(=O)n(C)c(=O)n2C)c1ccccc1 (stereo not drawn)	0	-2%	-2	-13%	40µM*	37%
CCOC(=O)C1C(=O)NC(SCC(N)=O)=C(C#N)C1c1ccccc1OCC (stereo not drawn)	3	-28%	4	u	20µM*	-15%
CCOC(=O)c1ccccc1NC(=O)CN(c1cc(C(F)(F)F)ccc1Cl)S(C)(=O)=O	x	-1%	x	-1%	1%[59 µM]	36%
CC1Sc2ccc(C(=O)NCc3ccccn3)cc2NC1=O (stereo not drawn)	-4	-16%	-15	u	u	u
O=C1OCCN1S(=O)(=O)Nc1ccccc1	3	-36%	x	79µM*	45µM*	24%
CN(C)c1ccc(/C(=N\O)c2ccccc2)cc1	-18	-10%	-19	50µM*	14µM*	-35%
